Test systems include NCI-H226 lung; NCI-H322M lung; HOP-62 NSCLC; NCI-H460 lung; HOP-92 NSCLC; NCI-H522 lung; A549/ATCC NSCLC; 786-0 renal; COLO 205 colon; DU-145 prostate; K-562 leukemia; MALME-3M melanoma; MDA-MB-231 breast; RXF 393 renal; SF-268 CNS; SF-295 CNS; SF-539 CNS; UACC-257 melanoma; M14 melanoma; NCI-H23 lung.
What all share (assay): NCI-60 one-dose screen, 48 h (100 = growth as untreated, 0 = no growth, -100 = all killed)
Details in all cases: 10 µM unless noted

Among the data in PubChem BioAssay (NCI) are growth values, retold here.

About 83,000 compounds went through this panel and 20% of them were active in at least one assay; those are over-represented in the sample as a whole.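 Percent growth is the endpoint: 0 to 100 indicates growth inhibition (40 means 60% inhibition), 0 means no net growth, and negative values indicate cell death.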 Unmarked numbers belong to inactive results. Activity calls are given as the source filed them. How the source made its calls: active means growth percent below 10; inactive means the rest.

With `C#CCOc1cc(N(CC)CC)ccc1C(C(=O)NC(C)(C)C)N(C(=O)C1CCc2cc(F)ccc2O1)c1ccccc1F` (centres undefined), the growth in the test with NCI-H226 lung was 34.4%; in the test with NCI-H322M lung it was 72.2%; in the test with HOP-62 NSCLC it was 49.5%; in the test with NCI-H460 lung, 30.1%; in the test on HOP-92 NSCLC, 18.6%; with NCI-H522 lung it was 31.2%. Besides, the growth in the test with A549/ATCC NSCLC was 35.2%; in the test on 786-0 renal it was 44.1%; in the test with COLO 205 colon, 12.9%; in the test on DU-145 prostate, 58.4%; in the test with K-562 leukemia it was 17%; with MALME-3M melanoma it was 57.7%. The growth in the test with MDA-MB-231 breast is 53.4%; in the test on RXF 393 renal it was 40.4%; in the test on SF-268 CNS it was 38.4%; in the test on SF-295 CNS, 19.9%; in the test with SF-539 CNS it was 50.7%; in the test with UACC-257 melanoma it was 30.2%. In addition, the growth with M14 melanoma is 39%.
In the case of `CCOC(=O)C1=C(N)N(c2ccccc2)C2=C(C(=O)CC(C)(C)C2)C1c1ccccc1Cl` (centres undefined), the growth in the test with NCI-H226 lung was 76.3%; in the test on NCI-H322M lung, 82.2%; in the test with HOP-62 NSCLC, 94.1%; in the test on NCI-H460 lung, 60.2%; in the test on HOP-92 NSCLC, 68.9%; with NCI-H522 lung, 57.5%. Further, the growth with A549/ATCC NSCLC was 75.6%; with 786-0 renal it was 79.4%; with COLO 205 colon it was 65.3%; in the test with DU-145 prostate, 88.2%; in the test on K-562 leukemia, 41.5%; in the test with MALME-3M melanoma it was 89.3%. Further, the growth in the test on MDA-MB-231 breast is 84.8%; with RXF 393 renal, 78.2%; in the test on SF-268 CNS, 80%; in the test with SF-295 CNS it was 75%; in the test on SF-539 CNS, 100%; with UACC-257 melanoma, 72.5%. In the test with M14 melanoma, the growth is 50.8%.
Turning to `COc1ccc2c(c1)c(-c1cc3nc(-c4cn(C)c5ncc(Br)cc45)cc(N)n3n1)cn2C`, the growth in the test on NCI-H23 lung is -36.8% (active); in the test with NCI-H226 lung, 0.447% (active); in the test with HOP-62 NSCLC, -21.1% (active); with NCI-H522 lung it was -72.1% (active); in the test on A549/ATCC NSCLC it was -4.96% (active); in the test on 786-0 renal, -94.8% (active). Further, the growth is -74.6% (active) in the test with COLO 205 colon; 26% in the test with DU-145 prostate; -33.5% (active) in the test on K-562 leukemia; -88.4% (active) in the test on MALME-3M melanoma; -73% (active) with MDA-MB-231 breast; -72.9% (active) in the test on RXF 393 renal. Besides, the growth is 12.4% in the test with SF-268 CNS; -67.2% (active) in the test on SF-295 CNS; -87.6% (active) in the test with SF-539 CNS; -74.3% (active) in the test on UACC-257 melanoma; -74.4% (active) in the test on M14 melanoma.
For `C#CCOc1cc(N(CC)CC)ccc1C(C(=O)NC(C)(C)C)N(C(=O)C1CCc2cc(F)ccc2O1)c1ccc(F)c(Cl)c1` (centres undefined), the growth with NCI-H226 lung was 62.8%; in the test with NCI-H322M lung it was 89.5%; with HOP-62 NSCLC, 77.5%; in the test on NCI-H460 lung, 53.2%; with HOP-92 NSCLC it was 48.2%; in the test with NCI-H522 lung, 60.5%. Further, the growth in the test on A549/ATCC NSCLC is 65.9%; in the test with 786-0 renal it was 58.7%; in the test on COLO 205 colon, 63.1%; in the test on DU-145 prostate, 78.9%; in the test with K-562 leukemia, 35.7%; with MALME-3M melanoma, 81.7%. For the same compound, the growth was 55.5% with MDA-MB-231 breast; 59.3% in the test on RXF 393 renal; 49.8% in the test on SF-268 CNS; 72.8% in the test on SF-295 CNS; 77.9% with SF-539 CNS; 58.2% in the test on UACC-257 melanoma. Also, the growth in the test on M14 melanoma was 63.3%.
As for `CC1(C)CC[C@]2(C(=O)O)CC[C@]3(C)C(=CCC4[C@@]5(C)C[C@@H](O)[C@@H]6OC(c7ccco7)OC[C@@]6(C)C5CC[C@]43C)C2C1` (some centres undefined), the growth in the test with NCI-H226 lung was 50.6%; with NCI-H322M lung, 30.1%; in the test on HOP-62 NSCLC, 43.1%; in the test with NCI-H460 lung, 19.8%; with HOP-92 NSCLC it was -1.27% (active); with NCI-H522 lung it was 20.7%. Moreover, the growth was 18.3% in the test on A549/ATCC NSCLC; 42.7% with 786-0 renal; -86.9% (active) in the test with COLO 205 colon; 29.1% in the test on DU-145 prostate; 21.2% in the test on K-562 leukemia; 9.79% (active) in the test on MALME-3M melanoma. Besides, the growth is 59.7% in the test with MDA-MB-231 breast; 32.4% in the test on RXF 393 renal; 31.9% in the test on SF-268 CNS; 24.5% in the test on SF-295 CNS; 21.9% in the test with SF-539 CNS; 1.3% (active) with UACC-257 melanoma. For the same compound, the growth with M14 melanoma is 23.3%.
On to `COC(=O)/C=C/c1cccc2c1C(=O)NC(C)(c1cc3cc4ccccc4cc3oc1=O)N2` (centres undefined), for which the growth with NCI-H226 lung is 30.5%; in the test with NCI-H322M lung, 68%; in the test with HOP-62 NSCLC, 33.7%; with NCI-H460 lung it was 23.1%; with HOP-92 NSCLC, 47.1%; in the test on NCI-H522 lung, 52.9%. The growth in the test on A549/ATCC NSCLC is 26.9%; in the test with 786-0 renal, 83.9%; with COLO 205 colon, 53%; in the test on DU-145 prostate it was 46.1%; with K-562 leukemia, 46.7%; in the test on MALME-3M melanoma, 19.6%. Also, the growth with MDA-MB-231 breast is 28.5%; with RXF 393 renal, -0.792% (active); in the test with SF-268 CNS, 42.8%; in the test with SF-295 CNS, 75.3%; with SF-539 CNS, 44.7%; with UACC-257 melanoma it was 77.8%. Moreover, the growth in the test on M14 melanoma is 55.9%.
On to `Nc1nc(-c2ccccc2)c(N=Nc2ccc(Cl)cc2[N+](=O)[O-])s1`, for which the growth in the test on NCI-H226 lung was 77.4%; in the test with NCI-H322M lung it was 94.2%; in the test on HOP-62 NSCLC, 90.9%; in the test on NCI-H460 lung it was 105%; with HOP-92 NSCLC, 68%; in the test with NCI-H522 lung, 82.7%. Also, the growth in the test with A549/ATCC NSCLC is 95.3%; in the test with 786-0 renal, 93.4%; in the test on COLO 205 colon it was 101%; with DU-145 prostate, 112%; in the test on K-562 leukemia, 96.1%; with MALME-3M melanoma, 109%. Besides, the growth in the test on MDA-MB-231 breast is 95.5%; in the test with RXF 393 renal, 106%; in the test on SF-268 CNS, 87.7%; with SF-295 CNS, 101%; with SF-539 CNS, 86.5%; in the test on UACC-257 melanoma, 103%. In the test with M14 melanoma, the growth was 98.3%.
Regarding `CN(C)c1ccnc(CNCCSC2(c3ccc(C(F)(F)F)cc3)c3ccccc3C=Cc3ccccc32)c1`, the growth with NCI-H23 lung was -39.1% (active); in the test on NCI-H226 lung, 25.9%; with HOP-62 NSCLC, 17.2%; in the test with HOP-92 NSCLC it was -10.1% (active); in the test on NCI-H522 lung, -64.9% (active); in the test with A549/ATCC NSCLC, 2.72% (active). Further, the growth with 786-0 renal is -22.4% (active); in the test on COLO 205 colon, -82.3% (active); in the test on DU-145 prostate, 3.69% (active); in the test on K-562 leukemia, -11.1% (active); in the test on MALME-3M melanoma it was -89.7% (active); in the test on MDA-MB-231 breast, -48% (active). Besides, the growth is -26.7% (active) in the test with RXF 393 renal; 7.1% (active) in the test with SF-268 CNS; -90.6% (active) with SF-295 CNS; -96.8% (active) with SF-539 CNS; -20.6% (active) in the test on UACC-257 melanoma; -74.7% (active) in the test on M14 melanoma.
